High-throughput results deposited in PubChem BioAssay by National Center for Advancing Translational Sciences (NCATS).
SMN2 splice up = enhancers of SMN2 splice variant expression; HEK293 SMN2-luciferase splicing reporter, luminescence, 30-36 h; 2.8% of 210,000 active; Potency, µM (top dose mostly 46.1 µM), without a hit: at the top dose activity change, positive = activation, hits mostly activators; further: % of control where 0% means no effect; nearly all actives have a fitted effect of over 55% in size
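qHTS luciferase splicing reporter: luminescence rises when SMN2 exon 7 is included in transfected HEK293 cells. Compound exposure lasted 30-36 h at 37C, with 4.5 mM final sodium butyrate as control, followed by a ONE-Glo read.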
Rab9 promoter act = Rab9 promoter activation; AID 485297; Potency, µM (titrated, usually from 9.22 µM), without a hit: at the highest dose activation, negative = inhibition, usual class: activators; Huh7 Rab9 promoter-luciferase reporter, luminescence, 24 h; 2.8% of 320,000 active; further: % of control where 0% means no effect; nearly all actives have a fitted effect of over 60% in size
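Stable Rab9-luc Huh7, 1500 cells/well, 2 h settle; cmpd in DMSO, 24 h, 37 °C/5% CO2; luciferase reagent 10 min RT; luminescence.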
ELG1 genotox = induces genotoxicity in HEK293T cells with luciferase-tagged ELG1; HEK293T ELG1-luciferase reporter, luminescence, 16 h; Potency, µM (titrated, usually from 46 µM), for the others: at the top dose activity change, positive = activation, usual class: activators; 1.3% of 330,000 active; further: % of control where 0% means no effect; nearly all actives have a fitted effect of over 60% in size
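HEK293T cells expressing luciferase-tagged ELG1 were treated with compound or DMSO for 16 hr at 37°C. Luciferase activity was then read after 30 min with ONE-Glo at room temperature; rising signal flags genetic stress.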
FLuc modulator = firefly luciferase modulation, counter-screen for miR-21 project; 6.9% of 360,000 active; P08659; purified FLuc, Km substrates, luminescence inhibition; Potency, µM (top dose mostly 57.5 µM), inactives show at the highest dose activity change, negative = inhibition, usual class: inhibitors; AID 588342;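 further: plate controls were vehicle for no effect and reference inhibitor for full effect; nearly all actives have a fitted effect of over 55% in size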
Target sequence (P08659 whole entry, looked up): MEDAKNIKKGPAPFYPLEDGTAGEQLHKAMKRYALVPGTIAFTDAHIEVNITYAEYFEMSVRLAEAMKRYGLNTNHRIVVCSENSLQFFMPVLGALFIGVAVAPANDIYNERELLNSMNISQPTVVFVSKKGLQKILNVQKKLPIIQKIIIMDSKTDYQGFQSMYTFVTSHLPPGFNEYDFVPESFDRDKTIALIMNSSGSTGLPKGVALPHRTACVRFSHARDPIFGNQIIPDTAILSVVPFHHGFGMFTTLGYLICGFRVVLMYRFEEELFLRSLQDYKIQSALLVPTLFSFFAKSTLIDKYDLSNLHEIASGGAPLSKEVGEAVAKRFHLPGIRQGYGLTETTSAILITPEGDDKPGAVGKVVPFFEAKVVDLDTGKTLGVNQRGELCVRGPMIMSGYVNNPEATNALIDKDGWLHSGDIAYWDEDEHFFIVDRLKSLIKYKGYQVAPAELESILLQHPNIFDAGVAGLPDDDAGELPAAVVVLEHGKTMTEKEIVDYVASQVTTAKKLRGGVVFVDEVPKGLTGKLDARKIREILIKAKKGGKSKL
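Purified P. pyralis luciferase, 10 nM final, with Km-level 10 uM D-luciferin and 10 uM ATP in 50 mM Tris acetate pH 7.5, 10 mM Mg acetate, 0.01% Tween-20, 0.05% BSA; 6-point qHTS titration about 60 µM downward; luminescence read.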
NPC1 prom act = activates the NPC1 promoter | AID 485313 | Potency, µM (titrated, usually from 9.22 µM), inactives show at the highest dose activation, usual class: activators | Huh7 NPC1 promoter luciferase reporter, 24 h | 2.4% of 320,000 active; further: % of control where 0% means no effect; nearly all actives have a fitted effect of over 60% in size
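Luminescence from an NPC1 promoter-driven luciferase reporter in stably transfected Huh7 cells was measured after 24 h compound treatment at 37 °C, followed by 10 min ambient incubation with luciferase detection reagent.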
An asterisk follows results filed as active; ? = inconclusive; nt = no result given. Only some compounds are listed: those with a hit (about 7.5% of all), similar ones and a draw of the others. The call rests on the fitted dose curve; in most records, active means well fitted curve in the direction sought with a large enough effect; inconclusive means small, poorly fitted or top-dose-only effect, or another doubt; inactive means no such curve, though single readings can be large; an effect the other way counts as inactive or inconclusive. Potency means the concentration at half of the fitted maximal effect.

SMILES	SMN2 splice up	Rab9 promoter act	ELG1 genotox	FLuc modulator	NPC1 prom act
Cc1cc2ncn(CCOc3ccccc3)c2cc1C	-2%	3.5µM*	?	17µM*	?
CCn1c(SCC(=O)Nc2nccs2)nnc1-c1ccc(S(=O)(=O)N2CCCCCC2)cc1	-40%	-8%	-15%	4%	-3%
CCOc1ccc(-n2cc(-c3ccccc3)c3c(Nc4cccc(F)c4)ncnc32)cc1	nt	nt	nt	-1%	nt
CSc1ccc(C2c3c(oc4cc(C)cc(C)c4c3=O)C(=O)N2CCO)cc1 (stereo not given)	-6%	nt	nt	-16%	nt
OCCc1ccc(O)c(-n2nc3ccccc3n2)c1	nt	26%	?	15µM*	23%
COc1ccc2nc(NC(=O)c3nc(S(=O)(=O)Cc4ccccc4)ncc3Cl)sc2c1	-3%	nt	nt	-22%	nt
CC1=CC(=C2C(=O)c3ccccc3C2=O)C=C(C)O1	9%	?	20%	?	?
COc1ccc(C(=O)COc2ccccc2C#N)cc1	nt	3.2µM*	?	?	2.8µM*
COc1ccccc1OCC(=O)Nc1cccc(-c2nc3ccccc3o2)c1	6%	10%	-2%	7.6µM*	2%
CC(C)Oc1ccc(N2C(=O)c3ccccc3C2=O)cc1	-18%	0%	?	7.6µM*	1%
COc1ccc(Nc2nc(-c3ccc(OC)cc3)c(CCC(=O)O)s2)cc1	nt	-8%	3%	?	-5%
CC1CCN(C(=O)c2cc(-c3ccc(Cl)cc3)on2)CC1	15%	nt	nt	6µM*	nt
Cc1ccc(Sc2c(C(=O)NCc3cccc(F)c3)[nH]c3ccccc23)cc1	nt	nt	nt	2%	nt
O=C(/C=C/c1cccs1)N1CCN(c2ccc(O)cc2)CC1	-60%	2%	12%	-16%	20%
CCOC(=O)N/N=C\c1cccc(OC)c1OC/C=C/c1ccccc1	nt	9%	-4%	9.5µM*	4%
CC(C)(C)[C@H]1COC(=O)CC/C=C\C[C@@H](CC(=O)N[C@H](CO)Cc2ccccc2)C(=O)N1	nt	nt	2%	nt	nt
c1ccc(C[n+]2c(-c3ccccc3)csc2Nc2ccccc2)cc1	-17%	-1%	-4%	-11%	1%
CCn1c(=O)c(C(=O)Nc2ccc(C)cc2)c(O)c2ccccc21	nt	22%	7%	?	14%
O=C(CSc1nc2ccccc2s1)N/N=C/c1ccc(C(=O)O)cc1	12%	-2%	1%	27µM*	-1%
CC(C)CC(=O)n1sc(NC(=O)c2ccccc2)nc1=O	-6%	-6%	-1%	21µM*	-4%
COc1ccc(-c2cn3cc(C)ccc3n2)cc1F	0.56µM*	0.35µM*	?	0.24µM*	0.35µM*
Cc1ccnc(NC(=O)CCNC(=O)c2ccccc2Cl)c1	nt	7%	?	?	0%
C/C(=N\NC(=O)c1csc(C)c1C)c1ccco1	11µM*	2.2µM*	6.5µM*	7.6µM*	4µM*
Cc1cc(=O)[nH]c(/N=C(\N)Nc2ccc(SC(F)F)cc2)n1	-1%	0%	-11%	-3%	-10%
O=S(=O)(Nc1ccc(-c2nc3cccnc3s2)cc1)c1ccc(Cl)s1	13µM*	?	8.2µM*	19µM*	?
CCSc1ncc(Cl)c(C(=O)Nc2nc3ccc(Cl)cc3s2)n1	3%	nt	nt	?	nt
O=C(c1c[nH]c2ccc(S(=O)(=O)N3CCOCC3)cc2c1=O)N1CCN(c2ccccn2)CC1	-1%	-6%	-1%	5%	0%
COCCn1c(C)cc(C2=NNC(=Nc3ccccc3)SC2)c1C	?	0.4µM*	?	0.76µM*	0.35µM*
O=C(CCCOc1ccccc1)N1CCc2ccccc2C1	13µM*	23%	21µM*	24µM*	29%
O=c1[nH]c2ccc(Cl)cc2c(O)c1Cc1ccccc1	nt	5%	-2%	?	-1%
